Screens: PubChem, SRMLSC
Sampled rows, rich in hits. Any-hit rate of the full collection: about 6.5%.
PMK inhibit: inhibitors of Streptococcus pneumoniae phosphomevalonate kinase. purified PMK, PK/LDH-coupled NADH absorbance 340 nm. inhibition, % at 10 µM. 0.49% of 65,000 active. AID 539;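 active = top-ranked compounds by inhibition in the single 10 µM screen, taking a fixed number of the strongest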
NADH coupling: inhibition of NAD/NADH coupling enzymes, library profiling. coupled PK/LDH NADH assays, four targets. IC50, µM (series often up to 10 µM). 0.02% of 65,000 active;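 active = single-dose screening hits from any of four coupled enzyme assays that gave an IC50 when retested across doses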;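 note: the DPM-DC format reads NADH fluorescence rather than 340 nm absorbance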
Spn MK inh: inhibitors of Streptococcus pneumoniae mevalonate kinase. 0.48% of 65,000 active. AID 555. purified MK, PK/LDH-coupled NADH absorbance 340 nm. inhibition, % at 10 µM;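 active = ranked among the strongest by inhibition in the single 10 µM screen, a fixed top-ranked set picked for dose follow-up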
Fluor 339 460: intrinsic fluorescence of library compounds, ex339/em460 – biochemical, MLSMR library, data from DPM-DC assay, artefact control, profiling panel; compound autofluorescence, ex339/em460 nm, NADH buffer; stronger effect = higher value; 1 = no-compound wells, NADH background; fluorescence fold increase at 10 µM; 5.5% of 65,000 active;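 active = at 10 µM, mean starting fluorescence two-fold or more over control wells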;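 note: signal is the first read of a kinetic run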
DPM-DC inhibit: inhibitors of Streptococcus pneumoniae diphosphomevalonate decarboxylase | 0.49% of 65,000 active | calls only at 10 µM | purified DPM-DC, PK/LDH coupled NADH fluorescence;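 active = the 320 compounds with the highest percent inhibition in the single-dose primary screen, excluding strongly autofluorescent ones, cut at about 32% in these data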;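 note: kinetic rate of NADH fluorescence loss reporting ADP formed by the decarboxylase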
A340 absorber: compound absorbs light at 340 nm | compound absorbance at 340 nm, fold over control | fold change at 10 µM | 65,000 tested, under 10 active | AID 708;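 active = at 10 µM dose, initial 340 nm absorbance at least 2 fold that of control wells; inactive = change under 2 fold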;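 note: initial absorbance extrapolated from kinetic A340 decline of NADH oxidation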
Large screens that a line does not name were inactive.

OCCNCC1(O)C2CC3CC(C2)CC1C3 (stereo not given)	PMK inhibit 26.0
CCN(CC)C(=O)CN1CCN(c2ccccc2F)CC1	Spn MK inh 68.0
O=C(COC(=O)c1ccc(S(=O)(=O)Nc2ccccc2)cc1)NCCN1C(=O)CSC1=O	none
Cc1cc(C)n(-c2nc3ccccc3[nH]c2=O)n1	Fluor 339 460 2.8
N#Cc1nc(-c2ccc(Cl)cc2)oc1NCc1cccc2c1OCO2	Fluor 339 460 3.75 (not shown: DPM-DC inhibit)
COc1ccc(-n2nc3cc(C)c(NC(=O)c4cccnc4)cc3n2)cc1	Fluor 339 460 3.3
COc1ccc(-c2cc(C(F)(F)F)nc(N3CCN(c4ccccc4)CC3)n2)cc1OC	none
CCN(CC)c1ccc(C2C(C(=O)Nc3ccccn3)=C(C)NC3=C2C(=O)CC(C)(C)C3)cc1 (stereo not given)	none
CCOC(=O)c1sc2c(c1C)C(c1cccs1)C1=C(CCCC1=O)N2 (stereo not given)	Fluor 339 460 4.79 (not shown: DPM-DC inhibit)
Cc1sc2nc(SCC(=O)N(CCO)CCO)n(C3CCCCC3)c(=O)c2c1C	none
COc1ccc(C(F)(F)F)cc1NC(=O)c1nc2nc(C)cc(C(F)F)n2n1	Fluor 339 460 3.03 (not shown: DPM-DC inhibit)
CCCCCCn1c(C(C)NC(=O)c2ccco2)nc2ccccc21 (stereo not given)	none
COC(=O)c1cc(=O)nc2sccn12	PMK inhibit 27.0
CC(C)CC(=O)Nc1ccc2oc(-c3ccncc3)nc2c1	Fluor 339 460 3.72 (not shown: DPM-DC inhibit)
CCOC(=O)C1=C(C)N(c2ccccc2)C(=O)C1CC(=O)O (stereo not given)	none
Cc1cc(NCCN2CCOCC2)n2nc(C)c(-c3ccccc3)c2n1	none
CCN(Cc1ccccc1)S(=O)(=O)c1ccc(C(=O)Nc2nnc(-c3ccccc3OC)o2)cc1	Fluor 339 460 3.8 (not shown: DPM-DC inhibit)
c1ccc(-c2nc3cc(Cc4ccc5oc(-c6ccccn6)nc5c4)ccc3o2)nc1	none
Cc1cccc(NC(=O)c2cc(NC(=O)c3ccco3)ccc2Cl)n1	none
CC(C)P(=O)(Cc1cccc(C#N)c1)C(C)C	none
O=C(CCC1CCCC1)N1CCN(C(=O)c2cccnc2)CC1	none
Cn1c(=O)[nH]c(=O)c2c1nc(N1CCNCC1)n2Cc1cccc2ccccc12	none
C=C(C)COc1ccc2c(C)c(C)c(=O)oc2c1OCC(=C)C	Fluor 339 460 2.1 (not shown: DPM-DC inhibit)
O=C(c1cccn2c(=O)c3ccccc3nc12)N1CCN(c2ccccn2)CC1	none
CCOC(=O)c1ccc(NC(=O)CSc2nnc(CNc3ccc(OC)cc3)n2C)cc1	none
C/C(NCCN1CCOCC1)=C(\C#N)C(N)=O	none
Cc1cc(NCc2ccco2)nc2cc(O)ccc12	Fluor 339 460 2.1 (not shown: DPM-DC inhibit)
Cn1c(SCc2ccc3c(c2)OCO3)nnc1-c1ccccc1	none
O=C(c1ccco1)N1CCN(CC(O)COc2ccc3oc4ccccc4c3c2)CC1 (stereo not given)	none
CNc1oc(-c2ccccc2)nc1C#N	Fluor 339 460 2.14 (not shown: DPM-DC inhibit)
CCCc1nc2oc(C(=O)OCC)c(N)c2c2c1COC(C)(C)C2	Fluor 339 460 3.9 (not shown: DPM-DC inhibit)
Cc1ccc(Cn2c(=S)[nH]c3ccc(N4CCOCC4)cc3c2=O)o1	Fluor 339 460 2.75
COc1ccc2[nH]c3c(N4CCN(Cc5ccc6c(c5)OCO6)CC4)ncnc3c2c1	Fluor 339 460 2.33 (not shown: DPM-DC inhibit)
N#Cc1nc(-c2cccs2)oc1NCc1ccccc1	Fluor 339 460 2.38 (not shown: DPM-DC inhibit)
Cc1ccc(N2C(=O)C3ON(c4ccccc4)C(c4ccncc4)C3C2=O)c(C)c1 (stereo not given)	none
CCN(CC)CCOC(=O)c1ccc(N=CC2=C(O)CC(C)(C)CC2=O)cc1	DPM-DC inhibit active
COc1ccc(-c2cc(C(=O)NCCN3CCOCC3)c3ccccc3n2)cc1	Fluor 339 460 4.9 (not shown: DPM-DC inhibit)
Cn1c(=O)c2c(-c3ccccc3)n(N3CCOCC3)cc2n(C)c1=O	none
Cc1ccc2[nH]c(=O)c(CN(CCO)C(=O)NCc3ccccc3)cc2c1	none
Cc1ccc(-c2nc(C#N)c(NCCc3ccccn3)o2)cc1	Fluor 339 460 2.6
CCCn1c(=N)c(C(=O)NCc2ccc3c(c2)OCO3)cc2c(=O)n3cccc(C)c3nc21	Fluor 339 460 2.1
CC1CN(c2oc(-c3ccco3)nc2C#N)CC(C)O1 (stereo not given)	Fluor 339 460 3.8 (not shown: DPM-DC inhibit)
COC(=O)CSc1nnc2c3c4c(sc3nc(-n3nc(C)cc3C)n12)COC(C)(C)C4	Fluor 339 460 2.72
O=c1cc(-c2ccccc2)[nH]n1-c1nc2ccccc2s1	none
NC(=O)c1ccsc1NC(=O)c1nc(-c2ccccc2)n(-c2ccccc2)n1	DPM-DC inhibit active
CCCCn1c(Cl)nc2c1c(=O)n(C)c(=O)n2C	Spn MK inh 40.0
Cc1ccc2cc(C(c3nnnn3CC3CCCO3)N3CCc4ccccc4C3)c(=O)[nH]c2c1 (stereo not given)	none
O=C(c1cccc(S(=O)(=O)NCCOc2ccccc2)c1)N1CCN(c2ncccn2)CC1	none
O=C(NCc1ccc2c(c1)OCO2)c1cc2n(n1)C(C(F)(F)F)CC(c1ccc3c(c1)OCO3)N2 (stereo not given)	PMK inhibit 25.0
O=c1c2cc(N3CCOCC3)ccc2[nH]c(=S)n1CCCN1CCCCCC1	Fluor 339 460 2.91
COc1ccc(NC(=O)Cn2nnc(C(N)=O)c2N)c(OC)c1	none
COc1ccc2[nH]c(C)c(CN3CCCCC3)c(=O)c2c1	Fluor 339 460 2.76
CCn1c(=O)cc(SCC(=O)NCCCN2CCN(c3ccccc3F)CC2)c2ccccc21	none
CC(=O)Nc1c(OC(C)=O)ccc2c(C)cc(=O)oc12	Fluor 339 460 5.1 (not shown: DPM-DC inhibit)
Cc1ccc(-c2cc(C(=O)N3CCN(c4ncccn4)CC3)c3ccccc3n2)cc1	none
CC1=C(C(=O)OCC2CCCO2)C(c2ccccc2OC(C)C)C2=C(CC(c3ccco3)CC2=O)N1 (stereo not given)	Fluor 339 460 3.3 (not shown: DPM-DC inhibit)
CCn1ncc(C2=NOC(C(=O)Nc3cccc(C(C)=O)c3)C2)c1C (stereo not given)	none
CCOC(=O)C1(C)NC(c2ccc(OC)cc2OC)C2C(=O)N(c3cccc(OC)c3)C(=O)C21 (stereo not given)	none
CCOC(=O)c1[nH]c2ccccc2c1NC(=O)c1ccc2c(c1)OCO2	none
C=C(C)COc1ccc2c3c(c(=O)oc2c1OCC(=C)C)CCC3	Fluor 339 460 2.1
COc1ccc(N2CCCn3c2nc2c3c(=O)n(CCc3ccccc3)c(=O)n2C)cc1	none
COc1ccc(Cl)cc1N(CC(=O)Nc1ccc2c(c1)OCCO2)S(C)(=O)=O	none
Cc1cc(NS(=O)(=O)c2ccc(NC(=O)c3ccoc3C)cc2)nc(C)n1	none
O=C(OCC(=O)N1CCN(C(=O)c2ccco2)CC1)c1cc(-c2ccccc2)nc2ccccc12	none
CC(C)OC(=O)c1cccnc1SCc1cc(=O)n2ccccc2n1	PMK inhibit 28.0
